According to the supplement of paper PMC10849652:
About 7,900 targets were measured; listed, in parts, are those with a hit and a random draw of the rest. About 0.6% of all pairs of compound and target were hits. A number with no mark means an inactive call.

Assays:
Test in all cases: log2 fold change, soluble protein after heating vs DMSO (PISA); higher = thermal stabilisation; K562 cells, 10 uM, 30 min; active = over 0.2 and 3.5 SD of the protein, either way, in both replicates (recomputed)
[1] = compound: NC(=O)Nc1cc(-c2cccc(F)c2)sc1C(=O)N[C@H]1CCCNC1
Procedure, shortened: (§1)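 K562 cells (2×10^6 cells/mL) were treated with 10 μM compound for 30 min, and aliquots were heated for 3 min over 48°C-58°C. Pooled aliquots were extracted in PBS with 0.5% NP-40 at 4°C, and the supernatant after 21,000xg for 90 min was measured by TMTpro 16plex LC-MS/MS with channel sums equalised. Reported thermal stability, relative to control samples and from duplicates, is a log2 fold change.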

[2] = compound: NC(=O)c1cnc(N[C@@H]2CCCC[C@@H]2N)nc1Nc1cccc(-n2nccn2)c1
Procedure, shortened: as §1

[3] = compound: NC1(c2ccc(-c3nc4ccn5c(=O)[nH]nc5c4cc3-c3ccccc3)cc2)CCC1
Procedure, shortened: as §1

[4] = compound: NCC(=O)Nc1ccc(-n2nc(C(F)(F)F)cc2-c2ccc3c(ccc4ccccc43)c2)cc1
Procedure, shortened: as §1

entinostat = compound: Nc1ccccc1NC(=O)c1ccc(CNC(=O)OCc2cccnc2)cc1 [entinostat]
Procedure, shortened: as §1

vorinostat = compound: O=C(CCCCCCC(=O)Nc1ccccc1)NO [vorinostat]
Procedure, shortened: as §1

silmitasertib = compound: O=C(O)c1ccc2c(c1)nc(Nc1cccc(Cl)c1)c1ccncc12 [silmitasertib]
Procedure, shortened: as §1

[5] = compound: O=C1NC(=O)C(c2cnc3ccccn23)=C1c1cn2c3c(cc(F)cc13)CN(C(=O)N1CCCCC1)CC2
Procedure, shortened: as §1

citarinostat = compound: O=C(CCCCCCNC(=O)c1cnc(N(c2ccccc2)c2ccccc2Cl)nc1)NO [citarinostat]
Procedure, shortened: as §1

[6] = compound: c1cc(OCCN2CCCCC2)cc(-c2n[nH]c3ccc(-c4nnc[nH]4)cc23)c1
Procedure, shortened: as §1

UniProt Q7L099, sequence (Q7L099 whole entry, looked up): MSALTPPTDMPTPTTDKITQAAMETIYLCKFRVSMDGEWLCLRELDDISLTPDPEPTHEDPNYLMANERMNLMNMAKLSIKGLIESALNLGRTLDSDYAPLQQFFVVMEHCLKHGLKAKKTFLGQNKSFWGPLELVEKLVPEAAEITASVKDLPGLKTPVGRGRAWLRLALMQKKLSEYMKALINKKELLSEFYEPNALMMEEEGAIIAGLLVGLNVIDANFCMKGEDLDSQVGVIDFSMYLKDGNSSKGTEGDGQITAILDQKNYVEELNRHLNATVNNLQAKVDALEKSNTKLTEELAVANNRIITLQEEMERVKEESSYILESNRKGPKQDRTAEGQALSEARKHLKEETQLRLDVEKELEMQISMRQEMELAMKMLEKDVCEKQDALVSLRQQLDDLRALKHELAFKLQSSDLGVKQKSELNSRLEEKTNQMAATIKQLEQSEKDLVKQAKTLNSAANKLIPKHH
UniProt Q9H2M9, sequence (Q9H2M9 whole entry, looked up): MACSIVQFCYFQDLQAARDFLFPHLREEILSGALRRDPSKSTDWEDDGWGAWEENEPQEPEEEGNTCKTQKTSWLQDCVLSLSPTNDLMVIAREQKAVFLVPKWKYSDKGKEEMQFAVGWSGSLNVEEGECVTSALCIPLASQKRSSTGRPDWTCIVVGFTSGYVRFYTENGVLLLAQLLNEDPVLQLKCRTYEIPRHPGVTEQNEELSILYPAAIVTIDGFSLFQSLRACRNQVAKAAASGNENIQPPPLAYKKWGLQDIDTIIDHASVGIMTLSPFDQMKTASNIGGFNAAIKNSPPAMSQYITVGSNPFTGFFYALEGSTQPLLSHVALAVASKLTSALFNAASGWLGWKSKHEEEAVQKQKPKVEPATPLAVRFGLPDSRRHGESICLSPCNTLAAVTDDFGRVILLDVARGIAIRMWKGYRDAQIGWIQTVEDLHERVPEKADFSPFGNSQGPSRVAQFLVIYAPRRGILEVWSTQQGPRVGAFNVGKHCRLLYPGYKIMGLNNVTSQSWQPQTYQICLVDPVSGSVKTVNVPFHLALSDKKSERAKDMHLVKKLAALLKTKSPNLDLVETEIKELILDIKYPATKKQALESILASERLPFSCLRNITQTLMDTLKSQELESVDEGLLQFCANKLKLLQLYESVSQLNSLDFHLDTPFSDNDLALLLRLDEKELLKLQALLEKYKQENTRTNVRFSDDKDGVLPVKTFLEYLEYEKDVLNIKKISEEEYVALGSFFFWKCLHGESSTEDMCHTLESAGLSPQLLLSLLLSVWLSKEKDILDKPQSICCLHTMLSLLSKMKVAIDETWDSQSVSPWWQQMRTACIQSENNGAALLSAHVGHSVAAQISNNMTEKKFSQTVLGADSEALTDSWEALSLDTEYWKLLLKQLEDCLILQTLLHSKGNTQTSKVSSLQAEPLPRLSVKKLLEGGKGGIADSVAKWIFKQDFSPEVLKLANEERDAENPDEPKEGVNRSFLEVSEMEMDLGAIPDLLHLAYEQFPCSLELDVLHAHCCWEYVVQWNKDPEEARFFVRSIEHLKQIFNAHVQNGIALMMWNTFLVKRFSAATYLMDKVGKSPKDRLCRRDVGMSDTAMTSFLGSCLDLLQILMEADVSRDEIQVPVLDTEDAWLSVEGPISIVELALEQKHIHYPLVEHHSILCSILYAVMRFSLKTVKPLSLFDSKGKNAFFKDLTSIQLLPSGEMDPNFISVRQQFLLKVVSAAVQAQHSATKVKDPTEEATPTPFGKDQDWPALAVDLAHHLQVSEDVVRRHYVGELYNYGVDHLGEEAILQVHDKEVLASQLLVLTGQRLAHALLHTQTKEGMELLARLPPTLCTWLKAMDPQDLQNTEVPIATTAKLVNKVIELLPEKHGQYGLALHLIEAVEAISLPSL
UniProt P05543, sequence (P05543 whole entry, looked up): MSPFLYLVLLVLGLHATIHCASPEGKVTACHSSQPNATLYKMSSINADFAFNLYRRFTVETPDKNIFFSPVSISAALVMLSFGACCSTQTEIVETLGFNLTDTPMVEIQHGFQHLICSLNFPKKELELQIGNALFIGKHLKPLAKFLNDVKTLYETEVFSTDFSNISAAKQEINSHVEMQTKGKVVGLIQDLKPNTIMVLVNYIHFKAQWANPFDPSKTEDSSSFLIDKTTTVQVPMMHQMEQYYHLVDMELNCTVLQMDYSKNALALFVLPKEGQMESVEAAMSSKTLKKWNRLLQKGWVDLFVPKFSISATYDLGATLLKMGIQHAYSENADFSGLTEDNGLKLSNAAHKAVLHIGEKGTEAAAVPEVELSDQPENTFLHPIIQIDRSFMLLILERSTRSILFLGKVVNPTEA
UniProt Q8N5L8, sequence (Q8N5L8 whole entry, looked up): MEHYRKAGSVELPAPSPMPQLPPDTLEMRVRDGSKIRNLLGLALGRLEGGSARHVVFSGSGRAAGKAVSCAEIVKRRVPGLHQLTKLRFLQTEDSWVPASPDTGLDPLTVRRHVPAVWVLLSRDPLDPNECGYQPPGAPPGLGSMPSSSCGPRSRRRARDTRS
UniProt P62070, sequence (P62070 whole entry, looked up): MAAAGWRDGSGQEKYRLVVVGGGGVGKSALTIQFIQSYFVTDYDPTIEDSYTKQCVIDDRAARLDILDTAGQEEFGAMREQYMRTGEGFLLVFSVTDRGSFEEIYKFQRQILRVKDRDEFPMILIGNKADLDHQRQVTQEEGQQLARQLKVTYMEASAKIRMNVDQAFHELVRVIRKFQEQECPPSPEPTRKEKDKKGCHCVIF
UniProt Q9Y3L5, sequence (Q9Y3L5 whole entry, looked up): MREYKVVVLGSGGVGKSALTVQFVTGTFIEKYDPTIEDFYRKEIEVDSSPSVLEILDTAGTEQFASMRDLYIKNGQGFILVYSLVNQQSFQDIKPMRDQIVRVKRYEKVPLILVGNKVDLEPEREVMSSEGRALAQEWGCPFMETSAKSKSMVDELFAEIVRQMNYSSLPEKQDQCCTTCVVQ
UniProt Q9BUV8, sequence (Q9BUV8 whole entry, looked up): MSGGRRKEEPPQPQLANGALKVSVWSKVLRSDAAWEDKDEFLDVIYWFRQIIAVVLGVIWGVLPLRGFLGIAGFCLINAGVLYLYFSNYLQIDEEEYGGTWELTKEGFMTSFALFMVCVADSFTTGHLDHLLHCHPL
UniProt Q8NEM2, sequence (Q8NEM2 whole entry, looked up): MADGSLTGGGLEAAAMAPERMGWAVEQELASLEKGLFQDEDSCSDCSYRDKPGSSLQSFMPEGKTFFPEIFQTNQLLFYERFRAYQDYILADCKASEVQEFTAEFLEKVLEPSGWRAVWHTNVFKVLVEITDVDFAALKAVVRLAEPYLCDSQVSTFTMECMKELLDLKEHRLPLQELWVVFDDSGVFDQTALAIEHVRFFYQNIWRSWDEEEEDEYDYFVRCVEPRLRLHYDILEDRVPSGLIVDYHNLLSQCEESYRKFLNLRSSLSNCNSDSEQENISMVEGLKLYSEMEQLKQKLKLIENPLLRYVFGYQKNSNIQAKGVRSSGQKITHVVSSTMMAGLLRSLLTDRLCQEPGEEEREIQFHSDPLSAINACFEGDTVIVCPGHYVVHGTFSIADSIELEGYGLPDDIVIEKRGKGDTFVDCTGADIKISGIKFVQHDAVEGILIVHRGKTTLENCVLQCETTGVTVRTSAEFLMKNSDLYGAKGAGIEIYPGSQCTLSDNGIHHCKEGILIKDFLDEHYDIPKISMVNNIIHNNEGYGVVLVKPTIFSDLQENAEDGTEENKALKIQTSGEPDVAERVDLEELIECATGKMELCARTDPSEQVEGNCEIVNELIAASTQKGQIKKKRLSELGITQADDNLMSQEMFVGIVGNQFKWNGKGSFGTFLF
UniProt P52306, sequence (P52306 whole entry, looked up): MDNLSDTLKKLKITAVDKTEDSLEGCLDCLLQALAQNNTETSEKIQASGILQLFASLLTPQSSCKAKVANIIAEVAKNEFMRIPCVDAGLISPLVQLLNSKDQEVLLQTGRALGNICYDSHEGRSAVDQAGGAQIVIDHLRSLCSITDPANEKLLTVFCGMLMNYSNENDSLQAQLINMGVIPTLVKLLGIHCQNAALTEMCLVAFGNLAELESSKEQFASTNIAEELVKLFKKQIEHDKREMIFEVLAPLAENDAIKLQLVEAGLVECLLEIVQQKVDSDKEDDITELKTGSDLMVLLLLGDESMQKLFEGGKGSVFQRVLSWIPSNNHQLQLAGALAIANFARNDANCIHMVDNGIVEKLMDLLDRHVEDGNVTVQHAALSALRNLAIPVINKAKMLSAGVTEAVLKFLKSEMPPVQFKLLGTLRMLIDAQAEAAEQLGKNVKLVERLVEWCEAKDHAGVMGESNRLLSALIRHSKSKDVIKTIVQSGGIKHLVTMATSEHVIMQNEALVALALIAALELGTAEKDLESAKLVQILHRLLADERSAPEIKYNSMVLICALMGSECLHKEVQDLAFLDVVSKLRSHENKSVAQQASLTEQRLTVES
UniProt Q99643, sequence (Q99643 whole entry, looked up): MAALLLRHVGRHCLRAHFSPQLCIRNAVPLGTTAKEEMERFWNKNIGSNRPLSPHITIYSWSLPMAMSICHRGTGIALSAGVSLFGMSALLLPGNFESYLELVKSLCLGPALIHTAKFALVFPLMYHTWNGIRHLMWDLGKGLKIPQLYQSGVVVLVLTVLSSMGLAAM
UniProt O75446, sequence (O75446 whole entry, looked up): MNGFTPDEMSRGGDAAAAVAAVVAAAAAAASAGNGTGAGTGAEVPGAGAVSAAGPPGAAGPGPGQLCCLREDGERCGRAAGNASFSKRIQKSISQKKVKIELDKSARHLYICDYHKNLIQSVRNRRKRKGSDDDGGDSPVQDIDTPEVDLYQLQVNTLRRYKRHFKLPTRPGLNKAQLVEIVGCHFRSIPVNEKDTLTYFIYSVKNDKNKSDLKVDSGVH

Target	log2 fold change [1]	log2 fold change [2]	log2 fold change [3]	log2 fold change [4]	log2 fold change (entinostat)	log2 fold change (vorinostat)	log2 fold change (silmitasertib)	log2 fold change [5]	log2 fold change (citarinostat)	log2 fold change [6]
SEPTIN5 (UniProt G3XAH0)	0.008	0.004	-0.142	0.016	-0.031	0.16	-0.023	-0.028		
RPP25L (UniProt Q8N5L8)	0.003	-0.052	-0.012	-0.032	-0.001	-0.014	0.073	0.183	-0.08	-0.075
RAP2C (UniProt Q9Y3L5)	0.072	0.299 (active)	0.133	0.118	-0.045	0.051	-0.04	-0.008	0.056	-0.061
SDHC (UniProt Q99643)	-0.12	0.097	-0.079	0.041	-0.178	-0.042	0.032	0	0.033	-0.062
RRAS2 isoform 4 (UniProt P62070)	-0.068	0.03	0.08	0.038	-0.059	-0.069	0.048	-0.01	0.01	0.013
RUFY3 isoform 3 (UniProt Q7L099)	-0.032	-0.022	-0.05	-0.014	0.143	0.071	0.1		0.089	0.013
SERPINA7 (UniProt P05543)	-0.062	0.132	0.234	-0.075	-0.084	-0.164	0.091	0.089	-0.011	0.367
SHCBP1 (UniProt Q8NEM2)	0.01	-0.017	-0.107	-0.08	-0.063	0.039	0.025	-0.087	0.136	-0.091
SIK3 (UniProt H0Y4E8)	-0.022	0.08	-0.22	-0.038	-0.075	-0.053	0.054		-0.053	-0.098
RAP1GDS1 isoform 5 (UniProt P52306)	-0.059	-0.069	-0.181	-0.117	0.027	0.119	0.087	-0.049	0.2	-0.002
SAP30 (UniProt O75446)	0.043	0.032	0.044	0.287	0.165	0.307	0.106	0.047		
RAB5IF isoform 5 (UniProt Q9BUV8)	0.008	0.103	0.003	-0.107	0.007	-0.019	-0.032	0.168	0.225	0.047
RAB3GAP2 (UniProt Q9H2M9)	-0.049	-0.067	-0.089	-0.04	0.057	0.106	0.095	0.099	0.089	-0.065
RPS3 (UniProt P23396)	-0.006	0.05	0.117	0.033	-0.055	0.015	-0.008	0.029	-0.035	-0.145
RPS4X (UniProt P62701)	0.088	0.095	0.216	0.088	-0.048	0.005	0.014	0.126	-0.104	-0.204
